# Source: PubChem BioAssay (Tox21)
# A number with no mark means an inactive call. Records with an inconclusive call do not appear. Where a call stands in place of a potency, no number is given. Calls of active or inactive are those of the source. Unless noted, calls come from the whole dose curve; as a rule, active = well fitted curve in the direction sought with a large enough effect in the repeat runs; inconclusive = weak or mixed curves; inactive = no such curve, though single readings can be large; an effect the other way counts as inactive or inconclusive.
# What was measured:
# [1] = qHTS assay to identify small molecule agonists of the hypoxia (HIF-1) signaling pathway - cell viability counter screen (AID 1224844; calls by dose curve; note: nearly all actives have a fitted effect of over 50% in size; note: potency is the fitted concentration of half-maximal effect)
# Method in brief: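 Cytotoxicity measured by CellTiter-Glo ATP luminescence in the wells also read for beta-lactamase signal. Cells were HRE-bla ME-180 (2,000/well, 0.5% dialyzed FBS), exposed to compounds for 17 h at 37C.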
# [2] = qHTS assay to identify small molecule agonists of H2AX (AID 1224845; active = well fitted activation curve with a large enough effect in the signal ratio in the repeat runs, not every such curve was filed as active; the % refers to the signal ratio; note: potency is the fitted concentration of half-maximal effect)
# Method in brief: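 Wild-type CHO-K1 cells plated overnight, then exposed 3 hr at 37C to compounds at 15 concentrations (0.76% DMSO). Lysed, then HTRF anti-pH2AX(S139)-cryptate/anti-H2AX-d2 detection after 24 hr at room temperature; emissions 665 and 620 nm.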
# [3] = qHTS assay to identify small molecule agonists of the hypoxia (HIF-1) signaling pathway (AID 1224846; active = well fitted activation curve with a large enough effect in the signal ratio in the repeat runs, not every such curve was filed as active; the % refers to the signal ratio)
# Method in brief: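 Compounds added to ME-180 cells carrying hypoxia-response-element beta-lactamase reporter (0.5% dialyzed FBS, 5 h preplating), 17 h at 37C; agonist activity detected by CCF4-AM B/G FRET read-out.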
# [4] = qHTS assay to identify small molecule agonists of H2AX - cell viability counter screen (AID 1224847; calls by dose curve; note: top concentration of the series differs between compounds; nearly all actives have a fitted effect of over 30% in size)
# Method in brief: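 Cytotoxicity counter screen in wild-type CHO-K1 cells: a 3 hr compound treatment at 37C across 15 concentrations, followed by CellTiter-Glo luminescence to gauge viable cells.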
# [5] = qHTS RealTime-Glo MT Cell Viability Assay in HepG2 cells - 24 hour (AID 1224867); note: nearly all actives have a fitted effect of over 50% in size
# Method in brief: (§1)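 Cell number in HepG2 cultures estimated from NanoLuc luminescence generated by metabolic reduction of a prosubstrate by living cells. The homogeneous, nonlytic format allowed repeated reads at 0, 8, 16, 24, 32 and 40 h of compound exposure.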
# [6] = qHTS RealTime-Glo MT Cell Viability Assay in HEK293 cells - 32 hour (AID 1224868); note: nearly all actives have a fitted effect of over 50% in size; note: potency is the fitted concentration of half-maximal effect; for activity change, negative = cytotoxic: top concentration of the series differs between compounds
# Method in brief: (§2)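 Homogeneous bioluminescent viability format in HEK293 cells (600 cells/well). Following 5 h at 37 C/5% CO2, 23 nL compound was pintooled; the signal was measured repeatedly during 40 h incubation.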
# [7] = A CellTox Green Cytotoxicity Assay to monitor cytotoxicity in HEK293 cells - 0 hour (AID 1224869); note: nearly all actives have a fitted effect of over 50% in size
# Method in brief: (§3)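 Fluorescence from a DNA-binding dye excluded by viable cells was measured repeatedly in the same HEK293 wells (600 cells/well) during continuous compound exposure at 37 C. Each assay gives one read point: 0, 8, 16, 24, 32 or 40 h.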
# [8] = qHTS RealTime-Glo MT Cell Viability Assay in HepG2 cells - 40 hour (AID 1224870); note: nearly all actives have a fitted effect of over 50% in size
# Method in brief: (§4)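 HepG2 cells mixed with RealTime-Glo MT reagents (NanoLuc plus cell-permeant prosubstrate) were seeded at 600 cells/well, incubated 5 h at 37 C/5% CO2, then pinned with compounds in DMSO; nonlytic luminescence tracked viability during 40 h treatment.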
# [9] = A CellTox Green Cytotoxicity Assay to monitor cytotoxicity in HEK293 cells - 40 hour (AID 1224871); note: nearly all actives have a fitted effect of over 45% in size; note: potency is the fitted concentration of half-maximal effect
# Method in brief: as §3
# [10] = qHTS RealTime-Glo MT Cell Viability Assay in HEK293 cells - 16 hour (AID 1224872); note: nearly all actives have a fitted effect of over 50% in size; note: potency is the fitted concentration of half-maximal effect; for activity change, negative = cytotoxicity: top concentration of the series differs between compounds
# Method in brief: as §2
# [11] = qHTS RealTime-Glo MT Cell Viability Assay in HepG2 cells - 8 hour (AID 1224873); note: nearly all actives have a fitted effect of over 55% in size
# Method in brief: as §4
# [12] = A CellTox Green Cytotoxicity Assay to monitor cytotoxicity in HEK293 cells - 24 hour (AID 1224875); note: series mostly up to about 77 µM; nearly all actives have a fitted effect of over 45% in size
# Method in brief: as §3
# [13] = qHTS RealTime-Glo MT Cell Viability Assay in HepG2 cells - 32 hour (AID 1224877); note: nearly all actives have a fitted effect of over 55% in size
# Method in brief: as §1
# [14] = A CellTox Green Cytotoxicity Assay to monitor cytotoxicity in HepG2 cells - 24 hour (AID 1224878); note: nearly all actives have a fitted effect of over 45% in size
# Method in brief: (§5)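 Real-time cytotoxicity: fluorescence of a cell-impermeant cyanine dye binding DNA of dead HepG2 cells, measured repeatedly (0–40 h) during compound exposure at 37 C. Cells seeded 600/well with reagent, dosed after 5 h.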
# [15] = A CellTox Green Cytotoxicity Assay to monitor cytotoxicity in HepG2 cells - 40 hour (AID 1224879); note: nearly all actives have a fitted effect of over 40% in size; note: potency is the fitted concentration of half-maximal effect
# Method in brief: as §5
# [16] = qHTS RealTime-Glo MT Cell Viability Assay in HEK293 cells - 0 hour (AID 1224880); note: top concentration of the series differs between compounds; nearly all actives have a fitted effect of over 45% in size
# Method in brief: (§6)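 Luminescence, which tracks viable cell number through reduction of the prosubstrate to a NanoLuc substrate, was read over continuous 37 C culture. Cells (600/well) were premixed with reagent and rested 5 h before 23 nL of compound in DMSO was pinned.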
# [17] = A CellTox Green Cytotoxicity Assay to monitor cytotoxicity in HepG2 cells - 16 hour (AID 1224876); note: nearly all actives have a fitted effect of over 45% in size
# Method in brief: as §5
# [18] = qHTS RealTime-Glo MT Cell Viability Assay in HEK293 cells - 40 hour (AID 1224874); conditions: RealTime-Glo luminescence; max response: hits give low values; note: nearly all actives have a fitted effect of over 50% in size; note: potency is the fitted concentration of half-maximal effect
# Method in brief: as §6
compound,measurement,setting,value
CCN(O)CC,Potency,[1],inactive
same,Potency,[2],inactive
same,outcome,[3],inactive
same,Potency,[4],inactive
same,Potency,[5],inactive
same,Potency,[6],inactive
same,Potency,[7],inactive
same,Potency,[8],inactive
same,Potency,[9],inactive
same,Potency,[10],inactive
same,outcome,[11],inactive
same,Potency,[12],inactive
same,Potency,[13],inactive
same,Potency,[14],inactive
same,Potency,[15],inactive
same,outcome,[16],inactive
C=Cc1ccccc1,Potency,[1],inactive
same,Potency,[2],inactive
same,outcome,[3],inactive
same,Potency,[4],inactive
same,Potency,[5],inactive
same,Potency,[6],inactive
same,Potency,[7],inactive
same,Potency,[8],inactive
same,Potency,[9],inactive
same,Potency,[10],inactive
same,outcome,[11],inactive
same,Potency,[12],inactive
same,Potency,[17],inactive
same,Potency,[13],inactive
same,Potency,[14],inactive
same,Potency,[15],inactive
same,outcome,[16],inactive
CCCCNc1cc(C(=O)O)cc(S(N)(=O)=O)c1Oc1ccccc1,Potency,[1],inactive
same,Potency,[2],inactive
same,outcome,[3],inactive
same,Potency,[4],inactive
same,Potency,[5],inactive
same,Potency,[6],inactive
same,Potency,[7],inactive
same,Potency,[8],inactive
same,Potency,[9],inactive
same,Potency,[10],inactive
same,outcome,[11],inactive
same,max response,[18],0.323%
same,Potency,[12],inactive
same,Potency,[13],inactive
same,Potency,[14],inactive
same,outcome,[16],inactive
COc1ccc2nc(NC(=O)Nc3ccccc3)sc2c1,Potency,[1],19 µM (active)
same,Potency,[2],inactive
same,outcome,[3],inactive
same,Potency,[4],inactive
same,Potency,[5],inactive
same,Potency,[6],5.35 µM (active)
same,Potency,[7],inactive
same,Potency,[8],inactive
same,Potency,[9],26.8 µM (active)
same,outcome,[11],inactive
same,Potency,[18],6.01 µM (active)
same,Potency,[17],inactive
same,Potency,[15],4.25 µM (active)
same,outcome,[16],inactive
CC(=O)OC(C)OC(C)=O,Potency,[1],inactive
same,Potency,[2],inactive
same,outcome,[3],inactive
same,Potency,[4],inactive
same,Potency,[5],inactive
same,Potency,[6],inactive
same,Potency,[7],inactive
same,Potency,[8],inactive
same,Potency,[9],inactive
same,Potency,[10],inactive
same,outcome,[11],inactive
same,Potency,[12],inactive
same,Potency,[17],inactive
same,Potency,[13],inactive
same,Potency,[14],inactive
same,Potency,[15],inactive
CC(C)c1ccccc1,Potency,[1],inactive
same,Potency,[2],inactive
same,outcome,[3],inactive
same,Potency,[4],inactive
same,Potency,[5],inactive
same,Potency,[6],inactive
same,Potency,[8],inactive
same,Potency,[10],inactive
same,outcome,[11],inactive
same,max response,[18],1.09%
same,Potency,[12],inactive
same,Potency,[17],inactive
same,Potency,[13],inactive
same,Potency,[14],inactive
same,Potency,[15],inactive
same,outcome,[16],inactive
CN(C)C(=O)NC1(c2ccccc2)CCN(CCC[C@]2(c3ccc(Cl)c(Cl)c3)CCCN(C(=O)c3ccccc3)C2)CC1,"activity change, negative = cytotoxicity",[1],-18.7% [at 15.8 µM]
same,activation (H2AX phosphorylation),[2],5.48% [at 31.6 µM]
same,activation,[3],0.323% [at 15.8 µM]
same,"activity change, negative = cytotoxicity",[4],-0.817% [at 31.6 µM]
same,"activity change, negative = cytotoxicity",[5],-9.68% [at 15.8 µM]
same,"activity change, negative = cytotoxic",[8],-4.9% [at 15.8 µM]
same,cytotoxicity increase,[9],31% [at 15.8 µM]
same,"viability change, negative = cytotoxic",[11],-6.85% [at 15.8 µM]
same,activity change,[12],"4.75% [at 15.8 µM, hits give high values]"
same,cytotoxicity increase,[17],15.3% [at 15.8 µM]
same,"activity change, negative = cytotoxic",[13],-9.2% [at 15.8 µM]
same,cytotoxicity,[14],19.6% [at 15.8 µM]
same,"activity change, negative = cytotoxicity",[16],0.507% [at 15.8 µM]
CCCC(CCC)(C(=O)OCC)C(=O)OCC,Potency,[1],inactive
same,Potency,[2],inactive
same,outcome,[3],inactive
same,Potency,[4],inactive
same,Potency,[5],inactive
same,Potency,[6],inactive
same,Potency,[7],inactive
same,Potency,[8],inactive
same,Potency,[9],inactive
same,Potency,[10],inactive
same,outcome,[11],inactive
same,Potency,[12],inactive
same,Potency,[17],inactive
same,Potency,[13],inactive
same,Potency,[14],inactive
same,outcome,[16],inactive
CCC(=O)c1ccc2c(c1)N(CCCN(C)C)c1ccccc1S2,Potency,[1],inactive
same,Potency,[2],inactive
same,outcome,[3],inactive
same,Potency,[4],inactive
same,Potency,[5],inactive
same,Potency,[6],16.9 µM (active)
same,Potency,[7],inactive
same,Potency,[8],inactive
same,Potency,[10],10.7 µM (active)
same,outcome,[11],inactive
same,Potency,[12],inactive
same,Potency,[13],inactive
same,outcome,[16],inactive
CC1=CC(=O)CC(C)(C)C1=O,Potency,[1],inactive
same,Potency,[2],inactive
same,outcome,[3],inactive
same,Potency,[4],inactive
same,Potency,[5],inactive
same,Potency,[6],inactive
same,Potency,[8],inactive
same,Potency,[9],inactive
same,Potency,[10],inactive
same,outcome,[11],inactive
same,max response,[18],-4.9%
same,Potency,[12],inactive
same,Potency,[17],inactive
same,Potency,[13],inactive
same,Potency,[14],inactive
same,Potency,[15],inactive
same,outcome,[16],inactive
COc1ccc(S(=O)(=O)Nc2nnc(CC(C)C)s2)cc1,Potency,[1],inactive
same,Potency,[2],inactive
same,outcome,[3],inactive
same,Potency,[4],inactive
same,Potency,[5],inactive
same,Potency,[6],inactive
same,Potency,[7],inactive
same,Potency,[8],inactive
same,Potency,[9],inactive
same,Potency,[10],inactive
same,outcome,[11],inactive
same,max response,[18],6.93%
same,Potency,[12],inactive
same,Potency,[17],inactive
same,Potency,[14],inactive
same,Potency,[15],inactive
same,outcome,[16],inactive
COC(=O)N[C@H](C(=O)N[C@@H](Cc1ccccc1)[C@@H](O)CN(Cc1ccc(-c2ccccn2)cc1)NC(=O)[C@@H](NC(=O)OC)C(C)(C)C)C(C)(C)C,Potency,[1],inactive
same,Potency,[2],24.7 µM (active)
same,outcome,[3],inactive
same,Potency,[4],inactive
same,Potency,[5],inactive
same,Potency,[6],inactive
same,Potency,[7],inactive
same,Potency,[9],inactive
same,Potency,[10],inactive
same,max response,[18],-6.22%
same,Potency,[12],inactive
same,outcome,[16],inactive
CC(C)=CCCC(C)CCOC=O (stereo not drawn),Potency,[1],inactive
same,Potency,[2],inactive
same,outcome,[3],inactive
same,Potency,[4],inactive
same,Potency,[5],inactive
same,Potency,[6],inactive
same,Potency,[7],inactive
same,Potency,[8],inactive
same,Potency,[9],inactive
same,Potency,[10],inactive
same,outcome,[11],inactive
same,max response,[18],13.4%
same,Potency,[12],inactive
same,Potency,[17],inactive
same,Potency,[14],inactive
same,Potency,[15],inactive
C[C@@H]1CN(c2c(F)c(N)c3c(=O)c(C(=O)O)cn(C4CC4)c3c2F)C[C@H](C)N1,"activity change, negative = cytotoxicity",[1],-0.675% [at 15.8 µM]
same,activation (H2AX phosphorylation),[2],0.193% [at 31.6 µM]
same,activation,[3],0.203% [at 15.8 µM]
same,"activity change, negative = cytotoxicity",[4],2.57% [at 31.6 µM]
same,"activity change, negative = cytotoxicity",[5],2.81% [at 15.8 µM]
same,"activity change, negative = cytotoxic",[6],-1.37% [at 15.8 µM]
same,cytotoxicity,[7],8.42% [at 15.8 µM]
same,"activity change, negative = cytotoxic",[8],-0.442% [at 15.8 µM]
same,cytotoxicity increase,[9],6.32% [at 15.8 µM]
same,"activity change, negative = cytotoxicity",[10],-1.59% [at 15.8 µM]
same,"viability change, negative = cytotoxic",[11],0.974% [at 15.8 µM]
same,max response,[18],-0.345%
same,activity change,[12],"0.48% [at 15.8 µM, hits give high values]"
same,"activity change, negative = cytotoxic",[13],1.06% [at 15.8 µM]
same,cytotoxicity,[14],-3.54% [at 15.8 µM]
same,cytotoxicity increase,[15],-1.78% [at 15.8 µM]
same,"activity change, negative = cytotoxicity",[16],-2.5% [at 15.8 µM]
NC(=O)NS(=O)(=O)c1ccc(Cl)cc1,Potency,[1],inactive
same,Potency,[2],inactive
same,outcome,[3],inactive
same,Potency,[4],inactive
same,Potency,[5],inactive
same,Potency,[6],inactive
same,Potency,[8],inactive
same,Potency,[9],inactive
same,Potency,[10],inactive
same,outcome,[11],inactive
same,max response,[18],0.44%
same,Potency,[12],inactive
same,Potency,[17],inactive
same,Potency,[13],inactive
same,Potency,[14],inactive
same,outcome,[16],inactive
O=C(O)c1cccc(Cl)c1Cl,Potency,[1],inactive
same,Potency,[2],inactive
same,outcome,[3],inactive
same,Potency,[4],inactive
same,Potency,[5],inactive
same,Potency,[6],inactive
same,Potency,[7],inactive
same,Potency,[8],inactive
same,Potency,[9],inactive
same,Potency,[10],inactive
same,outcome,[11],inactive
same,Potency,[12],inactive
same,Potency,[17],inactive
same,Potency,[13],inactive
same,Potency,[14],inactive
same,Potency,[15],inactive
